Laboratory results published in paper PMC7826789 (International Journal of Molecular Sciences, 2021).

Test system: MARK1
Details: Compound Concentration (nM):1000
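Further: KINOMEscan scanMAX binding as percent activity remaining versus control; lower means stronger binding.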

Structure (SMILES) | Percent Control
NS(=O)(=O)c1ccc(N/N=C2\C(=O)Nc3ccc(C(=O)NCc4ccncc4)cc32)cc1 [GW300657X] | 100%
COc1ccc(COc2ccc(Cc3cnc(N)nc3N)cc2OC)cc1 [GW632580X] | 83%
NS(=O)(=O)c1ccc(Nc2ncc(-c3ccccc3)o2)cc1 [GW572399X] | 100%
COC(=O)Nc1nc2ccc(Oc3ccc(NC(=O)Nc4cc(C(F)(F)F)ccc4F)cc3)cc2s1.Cl [GW693917A] | 100%
COc1cc(C)c(N(C)C(=O)CN(C)C)cc1Nc1nc(Nc2cccc(F)c2C(N)=O)c2cc[nH]c2n1 [GSK2219385] | 100%
COc1cc(N2CCN(C(C)C)CC2)ccc1Nc1nc(Nc2ccc(F)cc2C(=O)NC[C@@H](O)CO)c2cc[nH]c2n1 [GSK1392956A] | 90%
CC(C)COC(=O)c1ccc2c(c1)/C(=C/Nc1ccc(S(N)(=O)=O)cc1)C(=O)N2 [GW416981X] | 100%
Cl.c1ccc(Cc2nc3ccc(Nc4ncnc5ccccc45)cc3[nH]2)cc1 [GR269666A] | 100%
CCn1c(-c2nonc2N)nc2c(C#CC(C)(C)O)nc(OCCNC)cc21.Cl [GSK949675] | 100%
COc1cc2ncn(-c3cc(O[C@H](C)c4ccccc4Cl)c(C(N)=O)s3)c2cc1OC [GSK237701A] | 77%
COc1cccc(-n2ncc3c(N/N=C/c4ccncc4)ncnc32)c1 [GW784752X] | 100%
C[C@@H](Oc1cc(-n2cnc3ccc(OC4CCN(C)CC4)cc32)sc1C(N)=O)c1ccccc1Cl [GSK579289A] | 85%
Cl.O=C(Nc1ccc(Oc2ccc3[nH]c(NC(=O)c4ccccc4)nc3c2)cc1)Nc1cc(C(F)(F)F)ccc1F [GW709042A] | 61%
C/C(Nc1ccc(S(N)(=O)=O)cc1)=C1/C(=O)Nc2ccccc21 [GW335962X] | 83%

Test system: MARK2
Details: Compound Concentration (nM):1000

Structure (SMILES) | Percent Control
Cl.O=S1CCN(Cc2ccc(-c3ccc4ncnc(Nc5ccc(OCc6ccccc6)c(F)c5)c4c3)o2)CC1 [GW576924A] | 100%
COc1ccc2[nH]c3c4[nH]c5ccc(OC)cc5c4c4c(c3c2c1)C(=O)NC4=O [GW296115X] | 71%
COc1cc2ncnc(Nc3ccc4c(cnn4Cc4ccccc4)c3)c2cc1OC.Cl [GW282449A] | 100%
COc1cc(C=NNc2ncnc3c2cnn3-c2ccccc2)ccc1O [GW513184X] | 90%
COc1ccccc1-c1cc(/C=C2\C(=O)Nc3ncc(Br)cc32)cc(Br)c1O [GW442130X] | 100%
CN1CCN(C(=O)c2ccc(NC(=O)Nc3ccc(N(C)c4ccnc(Nc5ccc(CS(C)(=O)=O)cc5)n4)cc3)cc2)CC1.Cl [GW830263A] | 84%
O=C1Nc2ccc(C(=O)c3ccco3)cc2C1=Cc1cc(Cl)c(O)c(Cl)c1 [GW406108X] | 75%
COc1cc(/C=N/Nc2ncnc3[nH]ncc23)ccc1O [GW578748X] | 100%
Cc1cc(O)cc(C)c1/C=C/c1cncc(C(N)=O)c1 [GW435821X] | 100%
CCS(=O)(=O)c1ccc(OC)c(Nc2ncc(-c3cccc(F)c3)o2)c1 [GW621970X] | 100%
Cl.O=C(Nc1ccc(Oc2ccc3[nH]c(NC(=O)c4ccco4)nc3c2)cc1)Nc1cc(C(F)(F)F)ccc1F [GW683134A] | 100%
Nc1ncnc2occ(-c3ccc(NC(=O)Nc4cc(C(F)(F)F)ccc4F)cc3)c12 [GW770249X] | 94%
O=C(Nc1n[nH]c2nc(-c3ccc(O)cc3)c(Br)cc12)C1CC1 [SB-725317] | 100%
CC1=C(C(=O)Nc2ccc3[nH]ncc3c2)C(c2ccc(Cl)c(Cl)c2)CC(=O)N1 (stereo not drawn) [GSK299115A] | 100%
NS(=O)(=O)c1ccc(N/N=C2\C(=O)Nc3ccc(Cl)cc32)cc1 [GW280670X] | 100%
CC1=C(C(=O)Nc2ccc3[nH]ncc3c2)C(c2ccc3ccccc3c2)CC(=O)N1 (stereo not drawn) [GSK270822A] | 95%
COc1cccc(-c2c[nH]c3c(N/N=C/c4ccncc4)ncnc23)c1 [GW814408X] | 100%
NS(=O)(=O)c1ccc(N/N=C2\C(=O)Nc3ccc(C(=O)NCCc4c[nH]cn4)cc32)cc1 [GW300660X] | 100%
CN(C)CCNC(=O)Nc1ccc(N(C)c2ccnc(Nc3ccc(CS(C)(=O)=O)cc3)n2)cc1.Cl [GW830900A] | 67%
COc1ccc2cc(-c3c(-c4ccncc4)nc(-c4ccc(S(C)(=O)=O)cc4C)n3C)ccc2c1 [SB-633825] | 93%

Structure (SMILES) | Percent Control
NS(=O)(=O)c1ccc(N/N=C2\C(=O)Nc3ccc(-c4cnco4)cc32)cc1 [GW276655] | 85%
CN(C)c1cc2c(Nc3ccc4c(cnn4Cc4ccccc4)c3)ncnc2cn1 [GW282974X] | 97%
COc1ccc2c(-c3ccnc(Nc4cccc(OC(F)(F)F)c4)n3)cnn2n1 [GW810372X] | 100%
Cl.O=C(O[C@H]1CN[C@H](C#Cc2cc3ncnc(Nc4ccc5c(cnn5Cc5ccccc5)c4)c3s2)C1)N1CCOCC1 [GSK200398A] | 87%
CCS(=O)(=O)c1ccc(OC)c(Nc2ncc(-c3cccc(OC)c3)o2)c1 [GW580509X] | 100%
CCc1ccc(Oc2nccc(-c3c(-c4ccc(F)cc4)ncn3C3CCNCC3)n2)cc1 [SB-242719] | 77%
NS(=O)(=O)c1ccc(N/N=C2\C(=O)Nc3ccc(C(=O)NCc4ccncc4)cc32)cc1 [GW300657X] | 91%
COc1ccc(COc2ccc(Cc3cnc(N)nc3N)cc2OC)cc1 [GW632580X] | 93%
NS(=O)(=O)c1ccc(Nc2ncc(-c3ccccc3)o2)cc1 [GW572399X] | 100%
COC(=O)Nc1nc2ccc(Oc3ccc(NC(=O)Nc4cc(C(F)(F)F)ccc4F)cc3)cc2s1.Cl [GW693917A] | 78%
COc1cc(C)c(N(C)C(=O)CN(C)C)cc1Nc1nc(Nc2cccc(F)c2C(N)=O)c2cc[nH]c2n1 [GSK2219385] | 95%
COc1cc(N2CCN(C(C)C)CC2)ccc1Nc1nc(Nc2ccc(F)cc2C(=O)NC[C@@H](O)CO)c2cc[nH]c2n1 [GSK1392956A] | 59%
CC(C)COC(=O)c1ccc2c(c1)/C(=C/Nc1ccc(S(N)(=O)=O)cc1)C(=O)N2 [GW416981X] | 73%
Cl.c1ccc(Cc2nc3ccc(Nc4ncnc5ccccc45)cc3[nH]2)cc1 [GR269666A] | 100%
CCn1c(-c2nonc2N)nc2c(C#CC(C)(C)O)nc(OCCNC)cc21.Cl [GSK949675] | 90%
COc1cc2ncn(-c3cc(O[C@H](C)c4ccccc4Cl)c(C(N)=O)s3)c2cc1OC [GSK237701A] | 100%
COc1cccc(-n2ncc3c(N/N=C/c4ccncc4)ncnc32)c1 [GW784752X] | 100%
C[C@@H](Oc1cc(-n2cnc3ccc(OC4CCN(C)CC4)cc32)sc1C(N)=O)c1ccccc1Cl [GSK579289A] | 77%
Cl.O=C(Nc1ccc(Oc2ccc3[nH]c(NC(=O)c4ccccc4)nc3c2)cc1)Nc1cc(C(F)(F)F)ccc1F [GW709042A] | 100%
C/C(Nc1ccc(S(N)(=O)=O)cc1)=C1/C(=O)Nc2ccccc21 [GW335962X] | 72%
